# Experimental data reported in ChEMBL document CHEMBL3433997, “St. Jude Leishmania screening dataset” (2016).
# Key:
# Assay type in all cases: functional
# [1] = molecular target: Solute carrier family 2, facilitated glucose transporter member 1 (Homo sapiens) (UniProt P11166); test: ST_JUDE_LEISH: Cytotoxicity at 2uM final concentration against transgenic Leishmania Mexicana promastigotes LmGLUT1 that are glucose transport deficient and complemented with the human glucose transporter GLUT1. Activity is measured by DNA content using SYBR green in vitro
# [2] = molecular target: Hexose transporter 1 (Plasmodium falciparum) (UniProt O97467); test: ST_JUDE_LEISH: Cytotoxicity at 2uM final concentration against transgenic Leishmania Mexicana promastigotes LmPfHT that are glucose transport deficient and complemented with the Plasmodium falciparum hexose transporter. Activity is measured by DNA content using SYBR green in vitro
# [3] = molecular target: Glucose transporter (Leishmania mexicana) (UniProt O61059); test: ST_JUDE_LEISH: Cytotoxicity at 2uM final concentration against transgenic Leishmania Mexicana promastigotes LmGT2 that are glucose transport deficient and complemented with the L. Mexicana glucose transporter 2. Activity is measured by DNA content using SYBR green in vitro
# Chain of Solute carrier family 2, facilitated glucose transporter member 1 (Homo sapiens) (P11166 whole entry): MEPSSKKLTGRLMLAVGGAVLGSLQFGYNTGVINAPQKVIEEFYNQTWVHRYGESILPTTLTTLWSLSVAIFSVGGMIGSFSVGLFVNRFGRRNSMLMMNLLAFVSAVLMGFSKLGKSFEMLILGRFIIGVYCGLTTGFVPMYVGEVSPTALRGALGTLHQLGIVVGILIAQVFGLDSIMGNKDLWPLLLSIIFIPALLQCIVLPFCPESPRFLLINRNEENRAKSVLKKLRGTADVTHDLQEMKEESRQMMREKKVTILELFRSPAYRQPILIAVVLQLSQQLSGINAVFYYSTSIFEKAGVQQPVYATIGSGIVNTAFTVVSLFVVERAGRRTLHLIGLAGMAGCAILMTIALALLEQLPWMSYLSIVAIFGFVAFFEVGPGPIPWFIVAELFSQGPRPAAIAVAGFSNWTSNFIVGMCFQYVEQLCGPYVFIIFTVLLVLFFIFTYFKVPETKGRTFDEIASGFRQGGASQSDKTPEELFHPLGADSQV
SMILES,inhibition [1] [%],inhibition [2] [%],inhibition [3] [%]
CC[C@H](C)CNC(=O)c1cncc(-c2ccc(CNCC3CNCCCO3)cc2)c1 (stereo partly drawn),-1.56,-2.12,-0.99
Cc1ccc2c(=NN=CC=Cc3ccccc3)cc(C)[nH]c2c1,1.49,5.52,2.88
C(=N\Nc1nccc2sc(-c3ccccc3)cc12)/c1cccnc1,4.32,3.5,3.16
Cc1cccc2nc(-c3cccc(-c4ccc(NC(=O)Cc5ccon5)cc4)c3)[nH]c12,14.2,12.3,10.8
COc1cc(C)nc2ccc(NC(=O)Nc3ccc4nc(C)cc(OC)c4c3)cc12,8.47,6.65,8.59
c1cc(CNCC2CCCO2)cc(-c2ccc(-c3nc4ccccc4[nH]3)s2)c1 (stereo not drawn),0.61,-3.37,-0.92
COc1ccc2nccc(N3CCN(CCNCc4ccc5c(n4)NC(=O)CS5)CC3)c2n1,0.43,1.14,0.07
CC(C)Cn1c(Sc2ccc(C#N)c([N+](=O)[O-])c2)nnc1-c1cccs1,1.53,3.14,0.24
COc1cc(NC(=O)c2cc3c(C)nn(-c4cccc(C(F)(F)F)c4)c3s2)cc(OC)c1OC,0.22,1.29,2.46
CNc1nc(Nc2ccccc2C)nc2ccccc12,33.8,34.3,18.3
CCN(CC)CCCSc1ccc(-c2ccc(SCCCN(CC)CC)cc2)cc1,88.5,91.5,78.2
COc1cc(Cc2cnc(N)nc2N)cc(OCCCCC2NC(=O)NC2=O)c1OC (stereo not drawn),14.8,14.5,11.6
Fc1cccc(COc2ccc(Nc3ncnc4sc(C#CCNC5CCC5)cc34)cc2Cl)c1,6.7,5.05,2.46
CC[C@H](C)CNC(=O)c1cncc(-c2ccc(CNCCOc3ccccc3)cc2)c1,1.83,2.11,1.09
COc1ccc2[nH]c(C)cc(=NN=Cc3ccccc3Cl)c2c1,5.14,5.23,1.92
COc1ccc(CNC2CCN(C)CC2)cc1-c1ccc(OC)c(S(=O)(=O)NCc2ccccc2)c1,1.01,1.62,0.01
COc1cc(NC(=O)N2CCOC(CCN3CCC4(CCc5ccccc54)CC3)(c3ccc(Cl)c(Cl)c3)C2)cc(OC)c1OC (stereo not drawn),18.1,15.1,14.1
O=C(Nc1ccc(OC2CCN(Cc3ccc(F)cc3)C2)c(Cl)c1)c1ccccc1 (stereo not drawn),8.62,9.58,4.94
CC(C)CNCc1cccc(-c2cccc(CN(CCN(C)C)C(=O)Nc3ccccc3)c2)c1,2.46,4.17,0.55
CCCCc1cc(=O)oc2cc(C)cc(OCc3ccccc3F)c12,-0.28,1.33,1.06
O=C(NC1CCCCC1)N(Cc1ccc(-c2ccc(CNCc3ccc4c(c3)OCO4)cc2)cc1)C1CCN(Cc2ccccc2)CC1,2.03,1.63,1.56
CCNc1cc(C(=O)N[C@@H](Cc2ccccc2)[C@H](O)CNC(C)(C)c2cccc(OC)c2)cc(N2CCCC2=O)c1,0.14,1.76,-0.62
Cc1ccc(-n2cc(CNCC3CCN(CCO)CC3)c(-c3ccc(F)cc3)n2)cc1,85,2.77,28.2
CCn1c(SC)nnc1C1CCCN(CC(=O)Nc2nc3ccc(OC)cc3s2)C1 (stereo not drawn),4.48,3.27,0.77
COc1ccc(C2CCN(CCN3CCC(NC(=O)c4cccc(-c5ccncc5)c4)CC3)CC2)c(OC)c1,1.32,0.37,0.47
CN1CCC(c2cc3c(cc2Br)CCN3C(=O)Nc2ccc(-c3ccncc3)c(Cl)c2)CC1,0.33,1.09,0.25

SMILES,inhibition [1] [%],inhibition [2] [%],inhibition [3] [%]
COc1ccc(Br)cc1/C=C/C(=O)Nc1cccc(C2CCN(C)CC2)c1,3.43,0.87,4.16
COc1cc2nc(NCCN3CCOCC3)n3nc(-c4ccccc4)nc3c2cc1OC,8.12,6.56,5.62
CCCNCc1ccc(-c2ccc(CN(CCOC)C(=O)c3cccc(C#N)c3)cc2)nc1,1.66,1.45,3.74
Cc1cc(N[C@@H](CC(C)C)C(=O)NCc2cccc(F)c2)nc(NCCc2ccc(F)cc2)n1,4.5,7.16,4.36
O=C(C=Cc1cccs1)N(CCCn1ccnc1)c1nc2ccc(F)cc2s1,4.66,4.09,2.51
CO/C(=C\C=C\c1cc2cc(Cl)c(Cl)cc2[nH]1)C(=O)NCCCN1CC(C)N(C)CC1C (stereo not drawn),7.33,5.89,6.63
C#C[C@H]1O[C@@H](n2cnc3c(Nc4cc(Br)cc(C(F)(F)F)c4)ncnc32)[C@H](O)[C@@H]1O,3.1,2.11,2.53
COc1ccc(N2CCN(CCCCNC(=O)c3ccc(/C=C/c4ccc(Cl)c(Cl)c4)cc3)CC2)c(OC)c1,-0.28,1.71,2.02
CC1c2cccc(O)c2CCN1CCc1ccc(Cl)c(Cl)c1 (stereo not drawn),12.5,7.34,5.5
N#Cc1ccc(NC(=O)c2ccc(Cc3ccc4c(c3)CCN(C3CCC3)CC4)cn2)cc1,9.64,10.6,10.4
CCC(=O)Oc1ccc(NC(=O)c2cccc(OC)c2)cc1,1.64,1.17,1.69
CC1(C)CCCN(c2ncc(-c3cccc(CNCc4ccccc4O)c3)cn2)C1,2.91,2.13,3.18
CCCC(C)N(Cc1ccc(C(C)(C)C)cc1)C(=O)c1ccc(OC)cc1 (stereo not drawn),9.4,10.6,7.03
Cc1cc(=NN=Cc2ccc(F)cc2)c2cccc(C)c2[nH]1,3.22,2.28,3.02
Cc1[nH]c(C)c(-c2ccc(Oc3ccc(Cl)cc3)cc2)c(=O)c1Cl,2.75,2.92,1.25
CC[C@H]1CN(CCCC(=O)c2ccccc2)CC[C@H]1CCCc1ccnc2ccc(OC(=O)c3ccccc3)cc12,4.64,5.86,2.72
O=C(c1cc(C(=O)Nc2ccccc2)c(=O)n(-c2ccccc2)c1)c1cc(Cl)ccc1O,3.8,3.56,2.58
FC(F)(F)c1ccc2[nH]ccc(=NN=CC=Cc3ccccc3)c2c1,0.22,0.25,4.34
O=C(Nc1cccc(F)c1)N(Cc1ccc(-c2ccc(CN3CCNCC3)cc2)cc1)C1CCN(Cc2ccccc2)CC1,-0.04,-0.99,-1.59
N=C(N)NC(=O)Nc1cc(F)c(Cl)c(Cl)c1,12.8,10.5,6.35
[O-][S+]1c2ccccc2Sc2ccccc21,2.27,3.44,1.95
S=C(NCCc1ccccc1)Nc1ccc2ncsc2c1,-0.85,1.14,-0.73
Cc1cc2nc(-c3ccc(SCC(=O)Nc4ccc5c(c4)OCCO5)nc3)[nH]c2cc1C,0.8,-0.74,-4.17
COc1cc(CNc2ccc(N3CCCC3)cc2)cc(Cl)c1OC,-2.15,-4.72,1.78
COc1cc(Nc2nccc(NCC(O)c3ccc(C(F)(F)F)cc3)n2)cc(OC)c1OC (stereo not drawn),1.6,2.84,2.81
